NADH coupling – inhibition of NAD/NADH coupling enzymes, library profiling. coupled PK/LDH NADH assays, four targets. IC50, µM (top dose mostly 10 µM), for inactives: at the top dose inhibition. 65,000 tested, 0.02% active. AID 774;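 active = single-dose screening hits from any of four coupled enzyme assays that gave an IC50 when retested across doses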;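 note: the DPM-DC format reads NADH fluorescence rather than 340 nm absorbance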
Spn PMK inh – blocks S. pneumoniae phosphomevalonate kinase. AID 539. inhibition, % at 10 µM. 65,000 tested, 0.49% active. purified PMK, PK/LDH-coupled NADH absorbance 340 nm;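 active = top-ranked compounds by inhibition in the single 10 µM screen, taking a fixed number of the strongest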;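 note: 0% = full reaction with DMSO carrier and 100% = background rate without enzyme reaction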
Autofluor 339 – intrinsic fluorescence of library compounds, ex339/em460 – biochemical, MLSMR library, data from DPM-DC assay, artefact control, profiling panel; compound autofluorescence, ex339/em460 nm, NADH buffer; active compounds read high; 1 = no-compound wells, NADH background; fluorescence fold increase at 10 µM; 65,000 tested, 5.5% active;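 active = at 10 µM, mean starting fluorescence two-fold or more over control wells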;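 note: signal is the first read of a kinetic run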
MK inhibit – S. pneumoniae mevalonate kinase inhibition | inhibition, % at 10 µM | purified MK, PK/LDH-coupled NADH absorbance 340 nm | 65,000 tested, 0.48% active;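 active = ranked among the strongest by inhibition in the single 10 µM screen, a fixed top-ranked set picked for dose follow-up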
DPM-DC inhibit – blocks S. pneumoniae diphosphomevalonate decarboxylase; calls only at 10 µM; purified DPM-DC, PK/LDH coupled NADH fluorescence; 65,000 tested, 0.49% active; AID 556;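 active = the 320 compounds with the highest percent inhibition in the single-dose primary screen, excluding strongly autofluorescent ones, cut at about 32% in these data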;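 note: kinetic rate of NADH fluorescence loss reporting ADP formed by the decarboxylase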
Abs 340nm – absorbance at 340 nm; fold change at 10 µM; compound absorbance at 340 nm, fold over control; 65,000 tested, under 10 active;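 active = at 10 µM dose, initial 340 nm absorbance at least 2 fold that of control wells; inactive = change under 2 fold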;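 note: initial absorbance extrapolated from kinetic A340 decline of NADH oxidation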
An asterisk follows results filed as active. Shown are actives, neighbours in structure and some others; about 6.5% of the full set was active somewhere.

What do the screens show for `O=C(Nc1nc2n(n1)C(c1ccccc1)C=C(c1ccccc1)N2)c1ccco1` (stereo not drawn)?
NADH coupling: 15%; Spn PMK inh: 19; Autofluor 339: 2.6*; MK inhibit: 12; DPM-DC inhibit: inactive; Abs 340nm: 1.1

What do the screens show for `O=S(=O)(c1ccc(S(=O)(=O)N2CCCC2)cc1)N1CCCCCC1`?
NADH coupling: 6%; Spn PMK inh: 11; Autofluor 339: 1; MK inhibit: 0; DPM-DC inhibit: inactive; Abs 340nm: 1

Results for CNC(=O)C1CC(=O)N(Cc2ccc3c(c2)OCO3)C(=Nc2ccc(OC)cc2)S1 (stereo not drawn) ?
NADH coupling: 9%; Spn PMK inh: 27*; Autofluor 339: 1.1; MK inhibit: 0; DPM-DC inhibit: inactive; Abs 340nm: 1

What do the screens show for `COc1cccc2cc(C(=O)NCC3CCCO3)c(=O)oc12` (stereo not drawn)?
NADH coupling: 12%; Spn PMK inh: 6; Autofluor 339: 1.4; MK inhibit: 9; DPM-DC inhibit: inactive; Abs 340nm: 1.1

How did COc1ccc(N2C(=O)C(CC(=O)O)S/C2=C\C(C)=O)cc1 (stereo not drawn) do in these assays?
NADH coupling: 3%; Spn PMK inh: 0; Autofluor 339: 1.1; MK inhibit: 9; DPM-DC inhibit: inactive; Abs 340nm: 1

Results for Cc1ccccc1N(CC(=O)NCC1CCCO1)C(=O)C1(C)CC(=O)N=C2C=CC=CN21 (stereo not drawn) ?
NADH coupling: 6%; Spn PMK inh: 12; Autofluor 339: 3.3*; MK inhibit: 17; Abs 340nm: 0.99

What do the screens show for `O=C(c1cc2c(s1)-c1ccccc1OC2)N1CCCC1`?
NADH coupling: 6%; Spn PMK inh: 2; Autofluor 339: 2.2*; MK inhibit: 9; Abs 340nm: 1.2

Results for CCN(CC)CCNc1nc(-c2ccco2)c2c(c1C#N)CC(C)(C)OC2 ?
NADH coupling: 3%; Spn PMK inh: 6; Autofluor 339: 2.3*; MK inhibit: 0; Abs 340nm: 1.1

How did CCOc1cc(S(=O)(=O)NCCc2ccccc2C)c(OCC)cc1-n1cnnn1 do in these assays?
NADH coupling: 0%; Spn PMK inh: 0; Autofluor 339: 3.9*; MK inhibit: 0; Abs 340nm: 1.1

Results for CCOC(=O)N1CCC(NC(=O)c2ccc(CS(=O)(=O)c3ccccc3C)o2)CC1 ?
NADH coupling: 6%; Spn PMK inh: 10; Autofluor 339: 0.97; MK inhibit: 3; DPM-DC inhibit: inactive; Abs 340nm: 1

Results for Cc1cc(-c2cc(-c3ccc(Cl)cc3)nc(N)c2C#N)co1 ?
NADH coupling: 11%; Spn PMK inh: 4; Autofluor 339: 2.3*; MK inhibit: 17; Abs 340nm: 1

What do the screens show for `CCC(C)NS(=O)(=O)c1cccs1` (stereo not drawn)?
NADH coupling: 7%; Spn PMK inh: 10; Autofluor 339: 1.1; MK inhibit: 10; DPM-DC inhibit: inactive; Abs 340nm: 0.98

How did COCCN(CCOC)C(=O)c1cc2c(=O)n3ccccc3nc2s1 do in these assays?
NADH coupling: 12%; Spn PMK inh: 20; Autofluor 339: 4.9*; MK inhibit: 3; Abs 340nm: 1.1

Results for Cc1cccc(OCCCc2c(C)n[nH]c2C)c1 ?
NADH coupling: 4%; Spn PMK inh: 26*; Autofluor 339: 1.1; MK inhibit: 11; DPM-DC inhibit: inactive; Abs 340nm: 1

What do the screens show for `COc1cc(C2Nc3ccccc3C(=O)N2c2ccccc2OC)ccc1O` (stereo not drawn)?
NADH coupling: 7%; Spn PMK inh: 12; Autofluor 339: 5.1*; MK inhibit: 2; Abs 340nm: 1

How did CC(Oc1ccc(Cl)cc1Cl)C(=O)Nc1ncccn1 (stereo not drawn) do in these assays?
NADH coupling: 2%; Spn PMK inh: 4; Autofluor 339: 1.1; MK inhibit: 8; DPM-DC inhibit: inactive; Abs 340nm: 1

What do the screens show for `CCCOC(=O)C1=C(C)NC2=C(C(=O)CC(C)(C)C2)C1c1ccc(N(C)C)cc1` (stereo not drawn)?
NADH coupling: 1%; Spn PMK inh: 0; Autofluor 339: 1.1; MK inhibit: 0; DPM-DC inhibit: inactive; Abs 340nm: 1.1

How did CC(C)CCn1c(CN2CC(C)OC(C)C2)nc2c1c(=O)n(C)c(=O)n2C (stereo not drawn) do in these assays?
NADH coupling: 1%; Spn PMK inh: 0; Autofluor 339: 1.1; MK inhibit: 3; DPM-DC inhibit: inactive; Abs 340nm: 1.1

How did CCN(CC)Cc1c(O)ccc2c(C)c(CC(=O)OC)c(=O)oc12 do in these assays?
NADH coupling: 6%; Spn PMK inh: 5; Autofluor 339: 2.4*; MK inhibit: 6; Abs 340nm: 1.2

From PubChem BioAssay
